Source: PubChem BioAssay (EPA / NIEHS)
Records with an inconclusive call do not appear. Activity calls are given as the source filed them. Rule for the calls: active = hit-call score of the fitted dose curve at least 0.9, where 1 is the maximum; inconclusive = response in the unintended direction; inactive = score below 0.9.

Target: Type-1 angiotensin II receptor (Homo sapiens) (UniProt P30556)
Assay: NVS_GPCR_hAT1: NovaScreen (NVS) G Protein-Coupled Receptor Assay for human Angiotensin II receptor type 1 (AT1) (AID 2283263)
Outline: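 Membranes from KAN-TS cells; radioligand competitive displacement, 3 h, filtration and scintillation counting. Single-point duplicate screen at 25 uM, then concentration-response up to 50 uM for hits; loss of signal fitted versus DMSO.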

Sequence of Type-1 angiotensin II receptor (Homo sapiens) (P30556 whole entry, looked up): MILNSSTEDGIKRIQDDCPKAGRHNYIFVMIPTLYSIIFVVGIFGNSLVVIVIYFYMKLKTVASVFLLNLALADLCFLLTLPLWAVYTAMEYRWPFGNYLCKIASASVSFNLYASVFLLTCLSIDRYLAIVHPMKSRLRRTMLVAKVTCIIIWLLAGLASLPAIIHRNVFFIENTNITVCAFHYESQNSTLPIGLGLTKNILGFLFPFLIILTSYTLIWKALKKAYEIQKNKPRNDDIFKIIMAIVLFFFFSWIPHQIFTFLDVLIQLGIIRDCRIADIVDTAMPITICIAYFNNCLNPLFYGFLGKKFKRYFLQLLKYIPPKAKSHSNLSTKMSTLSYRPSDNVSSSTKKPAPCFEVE

AC50, active:
CCN(Cc1cccnc1)C(=O)c1cccc(Cl)c1[C@]1(C)C(=O)N(Cc2ccc(OC)cc2OC)c2ccc(Cl)cc21 3.69 µM
O=C1c2ccccc2C(=O)N1CCc1noc(-c2ccc(CN3CCCCCC3)s2)n1 14.8 µM
CN(C)C(=O)C1(N2CCCCC2)CCN(CC[C@@]2(c3ccc(Cl)c(Cl)c3)CN(C(=O)c3ccccc3)CCO2)CC1 15.7 µM
CN(C[C@@H](CC[N+]12CCC(C3CCCCC3)(CC1)CC2)c1ccc(Cl)c(Cl)c1)C(=O)c1cc(C(F)(F)F)cc(C(F)(F)F)c1 33.1 µM

Target: human Dopamine Receptor D4.4 (DRD4.4), DRD4 (gene 1815) (UniProt P21917)
Assay: NVS_GPCR_hDRD4.4: NovaScreen (NVS) G Protein-Coupled Receptor Assay for human Dopamine Receptor D4.4 (DRD4.4) (AID 2283264)
Outline: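 Radioligand displacement on human DRD4.4 from CHO-derived membranes, 1 hour incubation, bound counts read by filtration and scintillation. Primary screen in duplicate at 25 uM; actives followed up in concentration series.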

Sequence of human Dopamine Receptor D4.4 (DRD4.4), DRD4 (gene 1815) (P21917 whole entry, looked up): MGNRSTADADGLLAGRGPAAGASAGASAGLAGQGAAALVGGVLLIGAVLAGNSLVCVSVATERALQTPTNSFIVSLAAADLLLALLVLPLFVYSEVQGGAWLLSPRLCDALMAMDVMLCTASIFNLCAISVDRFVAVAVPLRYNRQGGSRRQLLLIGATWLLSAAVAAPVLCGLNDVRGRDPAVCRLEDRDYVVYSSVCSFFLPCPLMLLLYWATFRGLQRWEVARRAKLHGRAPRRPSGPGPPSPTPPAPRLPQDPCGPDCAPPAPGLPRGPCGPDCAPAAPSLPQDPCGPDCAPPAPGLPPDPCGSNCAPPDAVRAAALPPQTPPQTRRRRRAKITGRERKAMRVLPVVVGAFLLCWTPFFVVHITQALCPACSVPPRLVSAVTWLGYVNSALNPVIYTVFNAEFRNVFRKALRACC

AC50, active:
CN(C)c1ccc(C(=C2C=CC(=[N+](C)C)C=C2)c2ccc(N(C)C)cc2)cc1 1.11 µM
CCOC(=O)O[C@H](C)OC(=O)c1ccc2c(c1)cc(C(=O)NC1CCN(C(C)C)CC1)n2Cc1cc(-c2ccc(Cl)s2)on1 20.9 µM
CN(C)C(=O)C1(N2CCCCC2)CCN(CC[C@@]2(c3ccc(Cl)c(Cl)c3)CN(C(=O)c3ccccc3)CCO2)CC1 12.2 µM
NCc1cccc(C2CCN(C(=O)c3ccc(C#Cc4ccccc4F)o3)CC2)c1 25 µM
CCN(CC)C(=O)c1cc(S(=O)(=O)Cc2ccccc2)c(N2CCC(c3ccccc3)CC2)cc1N(CC)CCN(C)C 16.3 µM
